From PubChem BioAssay (Tox21)
Active and inactive are the calls of the source. The call rests on the fitted dose curve.

Assay: qHTS assay to identify small molecule agonists of the sonic hedgehog signaling (Shh) pathway (AID 1259368); further: nearly all actives have a fitted effect of over 15% in size;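 on activity change: NIH/3T3-derived 3T3Gli1-Luc cells carrying a stable Gli1-driven firefly luciferase reporter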
Details: NIH/3T3 Gli1-Luc reporter, luciferase, 24 h; series mostly up to 92.4 µM; activity change: at the top concentration
From the text: National Center for Advancing Translational Sciences [NCATS]
NIH Chemical Genomics Center [NCGC]
U.S. Environmental Protection Agency [EPA]
National Institutes of Environmental Health Sciences [NIEHS]
National Toxicology Program [NTP]
The sonic hedgehog (Shh) pathway is essential for normal embryonic development. Dysregulation of the Shh pathway can cause severe developmental defects in organs. Therefore chemicals that interfere with the pathway are potential developmental toxicants. A cell line designated 3T3Gli1-Luc (DMB/OARSA/CFSAN/FDA, Laurel, MD), a NIH/3T3 derived clone containing stably integrated Gli1-Luc reporter is used to detect chemical interference of the Shh pathway, by changes in the expression of the firefly Luc gene under the control of the Gli1 transcriptional response element. This cell line was used to screen Tox21 libraries for identifying and prioritizing the potential developmental toxicants that interfere Shh pathway.
3T3 Gli1-Luc cells were dispensed at 2,000 per well in 5uL of culture medium into white solid bottom 1536-well plates (Greiner Bio-One, Monroe, NC) using a Multidrop Combi (Thermo Scientific, Waltham, MA) dispenser. The assay plates were incubated at 37 C and 5% CO2 for 4hr, and then 23nL of compounds dissolved in DMSO and positive control were transferred using a Pintool station (Wako, San Diego, CA). The assay plates were incubated at 37C and 5% CO2 for 24hr. For luciferase read, 4uL of Amplite Luciferase reporter gene assay reagent (AAT Bioquest, Inc. Sunnyvale, CA) was added to each well of the assay plates using Flying Reagent Dispenser (FRD, Aurora Discovery, San Diego, CA) and incubated at room temperature for 30min. The luminescence signal was measured using a ViewLux plate reader (Perkin Elmer, Shelton, CT).
On the % scale 0 is the no-effect control and ±100 the full control effect; potency means the concentration at half of the fitted maximal effect.

Row | Compound | activity change | Potency
1 | CCCCCCCCCCCCCCCCCCn1cc[n+](C)c1 | -10.1% (inactive) | 
2 | O=C1C=CC(=O)c2ccccc21 | -10.2% (inactive) | 
3 | Oc1ccc(I)cc1 | -1.94% (inactive) | 
4 | CC(C)CC(C)N (stereo not given) | -0.162% (inactive) | 
5 | O=C(Cl)c1ccc(Cl)cc1 | -0.131% (inactive) | 
6 | CC(C)(C)c1cc([N+](=O)[O-])cc(C(C)(C)C)c1O | -7.86% (inactive) | 
7 | NC(=O)c1ccc(N)nc1 | -0.486% (inactive) | 
8 | CCCCCCCCc1ccc(O)cc1 | -5.82% (inactive) | 
9 | CCCN(CCC)c1c([N+](=O)[O-])cc(S(N)(=O)=O)cc1[N+](=O)[O-] | -13% (inactive) | 
10 | CN(C)c1ccc(N=Nc2ccccc2)cc1 |  | 1720 nM (active)
11 | N#CCCO | -1.41% (inactive) | 
12 | CC(O)C#N (stereo not given) | -0.702% (inactive) | 
13 | CC(C)(C)C(O)/C(=C\c1ccc(Cl)cc1Cl)n1cncn1 (stereo not given) | -8.3% (inactive) | 
14 | CC(C)[C@H](C(=O)O[C@H](C#N)c1cccc(Oc2ccccc2)c1)c1ccc(Cl)cc1 | 0.187% (inactive) | 
15 | COCC(=O)N(c1c(C)cccc1C)[C@H](C)C(=O)OC | -0.446% (inactive) | 
16 | CC(C)(C)c1ccc(CSc2cnn(C(C)(C)C)c(=O)c2Cl)cc1 | 0.997% (inactive) | 
17 | NNC(=O)c1ccccc1 | 8.99% (inactive) | 
18 | CN(C)S(=O)(=O)N(SC(F)(Cl)Cl)c1ccccc1 | -13.2% (inactive) | 
19 | CN(C)C(=S)[S-].CN(C)C(=S)[S-].[Cu+2] | -10.5% [at 18.9 µM, active compounds read high] (inactive) | 
20 | O=C(CCCN1CCC2(CC1)C(=O)NCN2c1ccccc1)c1ccc(F)cc1 | -1.7% [at 42.5 µM, active compounds read high] (inactive) | 

Row | Compound | activity change | Potency
21 | CCOP(=S)(OCC)SCCS(=O)(=O)CC | -1.1% (inactive) | 
22 | Oc1ccccc1Br | -0.247% (inactive) | 
23 | O=[N+]([O-])c1ccc2ccc3cccc4ccc1c2c34 | 13.9% (inactive) | 
24 | CCC(C)c1cc(C(C)(C)C)cc(-n2nc3ccccc3n2)c1O (stereo not given) | 0.601% [at 42.5 µM, active compounds read high] (inactive) | 
25 | CC(C)OS(C)(=O)=O | 0.794% (inactive) | 
26 | Cc1ccc(C(=O)Cl)cc1 | 0.017% (inactive) | 
27 | CC(C)(C)C(O)C(Oc1ccc(-c2ccccc2)cc1)n1cncn1 (stereo not given) | -9.77% (inactive) | 
28 | CCOCn1c(-c2ccc(Cl)cc2)c(C#N)c(Br)c1C(F)(F)F | -10% (inactive) | 
29 | CC(C)OC(=S)S | -12.5% (inactive) | 
30 | COc1ccc(OC)c(C=O)c1 | -1.1% (inactive) | 
31 | O=c1ssc(Cl)c1Cl | -15.6% (inactive) | 
32 | Oc1ccc(C(=C(Cl)Cl)c2ccc(O)cc2)cc1 | -7.24% (inactive) | 
33 | CC(=O)/C=C/c1ccc2c(c1)OCO2 | 5.02% (inactive) | 
34 | N#Cc1c(-c2ccc(Cl)cc2)[nH]c(C(F)(F)F)c1Br | -6.81% (inactive) | 
35 | COP(=S)(OC)Oc1cc(Cl)c(Br)cc1Cl | -5.15% (inactive) | 
36 | O=[N+]([O-])c1cc(Cl)ccc1Cl | -1.35% (inactive) | 
37 | C[C@@H](Oc1ccc(Cl)cc1Cl)C(=O)O | 0.314% (inactive) | 
38 | C[C@]12CC[C@@H]3c4ccc(OC(=O)N(CCCl)CCCl)cc4CC[C@H]3[C@@H]1CC[C@@H]2O | -0.98% [at 42.5 µM, active compounds read high] (inactive) | 
39 | O=[N+]([O-])c1ccc(Oc2ccc(C(F)(F)F)cc2[N+](=O)[O-])cc1 | 0.823% (inactive) | 
40 | OC(Cc1ccccc1Cl)(Cn1cncn1)C1(Cl)CC1 (stereo not given) | -0.728% (inactive) | 
